Compound activity: PubChem BioAssay, National Center for Advancing Translational Sciences (NCATS)
Giardia kill: kills Giardia lamblia | Giardia lamblia trophozoite viability | hit rate 0.15% among 340,000 | activity change, % at 7.66 µM, hits read low | AID 540267; in the data active means activity change below about -80%; inconclusive means between about -30% and that limit;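 further: parasites exposed to compound for two days anaerobically before the ATP read; on the % scale 0 is the no-effect control and ±100 the full control effect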
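Luminescent ATP signal served as the viability read-out, measured 15-30 min after adding ATP detection reagent to trophozoites that had been incubated with compounds for 48 hrs at 37 deg C anaerobically at 100 cells/well.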
Gal4-VP16 FLuc: counter-screen for ROR gamma inhibitors: Gal4-VP16 reporter. Drosophila S2 Gal4-VP16 UAS-luciferase, luminescence, 20 h. Potency, µM (titrated, usually from 53.6 µM), without a hit: top-dose activity, negative = inhibition, usual class: inhibitors. hit rate 3.5% among 310,000. AID 2546;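 further: Gal4-VP16 expression switched on by copper sulfate through the metallothionein promoter; potency means the concentration at half of the fitted maximal effect; on the % scale 0 is the no-effect control and ±100 the full control effect; nearly all actives have a fitted effect of over 50% in size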
RORg inh: blocks mouse ROR gamma transcriptional activity | P51450 | Drosophila S2 Gal4-RORgamma UAS-luciferase reporter, 20 h | Potency, µM (highest dose often 53.6 µM), for the others: at the top dose activity change, negative = inhibition, most hits filed as inhibitors | hit rate 5.4% among 310,000; further: potency means the concentration at half of the fitted maximal effect; on the % scale 0 is the no-effect control and ±100 the full control effect; nearly all actives have a fitted effect of over 60% in size
Target sequence (P51450 whole entry, looked up, the tested form may be a part): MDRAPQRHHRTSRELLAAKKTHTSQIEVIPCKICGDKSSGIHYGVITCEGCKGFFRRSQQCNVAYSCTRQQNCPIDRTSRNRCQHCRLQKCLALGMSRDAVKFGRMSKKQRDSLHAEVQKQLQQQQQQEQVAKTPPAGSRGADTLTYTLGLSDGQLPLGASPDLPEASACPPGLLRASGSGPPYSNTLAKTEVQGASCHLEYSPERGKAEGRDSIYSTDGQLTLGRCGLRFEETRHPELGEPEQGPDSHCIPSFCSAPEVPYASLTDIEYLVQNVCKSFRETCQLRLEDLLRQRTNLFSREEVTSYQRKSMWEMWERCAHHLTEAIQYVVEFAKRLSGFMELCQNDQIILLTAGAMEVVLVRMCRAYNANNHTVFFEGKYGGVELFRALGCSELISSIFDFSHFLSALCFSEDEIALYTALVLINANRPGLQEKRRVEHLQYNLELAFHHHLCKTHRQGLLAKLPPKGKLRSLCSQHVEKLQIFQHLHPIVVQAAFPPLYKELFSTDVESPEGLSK
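Compounds are pin-transferred onto Drosophila Schneider cells expressing a copper-inducible Gal4–ROR gamma transactivation domain fusion. After 1 hr, copper sulfate is added to 700 uM final; luciferase is read 20 hr later.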
MCF10A rereplic: DNA re-replication induction in MCF 10a cells | MCF 10A DNA re-replication, Hoechst nuclear intensity, 48 h | Potency, µM (titrated, usually from 46.1 µM), inactives show at the highest dose activity, positive = re-replication, hits mostly activators | hit rate 2.9% among 350,000 | AID 624296; further: potency means the concentration at half of the fitted maximal effect; % of control where 0% means no effect; nearly all actives have a fitted effect of over 50% in size
SW480 rereplic: inducers of DNA re-replication in SW480 colon cancer cells; hit rate 1.8% among 340,000; Potency, µM (top dose mostly 46.1 µM), for the others: at the top dose re-replication activation, hits mostly activators; SW480 DNA re-replication, Hoechst DNA content imaging, 48 h; further: potency means the concentration at half of the fitted maximal effect; % of control where 0% means no effect; nearly all actives have a fitted effect of over 55% in size
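Quantitative HTS format with DMSO vehicle controls; 48 hr drug incubation at 37 C, then 40 min Hoechst staining and scanning imager measurement at 405 nm excitation.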
BCR signal inh: inhibitors of chronic active B-cell receptor signaling | ABC-DLBCL IkBa-CBG/CBR reporter, luminescence ratio, 4 h | Potency, µM (top dose mostly 46.1 µM), without a hit: at the top dose activity change, negative = inhibition, most hits filed as inhibitors | hit rate 0.05% among 340,000 | AID 493014; active means well fitted inhibition curve with a large enough effect in the signal ratio, with a control signal flat, not every such curve was filed as active; inconclusive means small, poorly fitted or top-dose-only effect, or effect the other way, or a change in a side signal; the % refers to the signal ratio;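 further: potency means the concentration at half of the fitted maximal effect; plate controls were basal doxycycline-induced cells for no effect and cells given 10 µM MG132 for full effect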
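TMD8 human ABC-DLBCL cells with doxycycline-inducible IκBα–green luciferase fusion and unfused red luciferase, in 0.5% FBS medium; compounds up to 46 uM, 4 h at 37C. Green/red luminescence ratio, filter-overlap corrected, fitted to concentration-response curves.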
Starred values were filed as active, the others as inactive; ? = inconclusive; / = no result shown; [ ] = dose if it differs, or a comment. An excerpt weighted towards active compounds, which were near 8.3% of everything screened. Unless noted, the call rests on the fitted dose curve; in most records, active means well fitted curve in the direction sought with a large enough effect; inconclusive means small, poorly fitted or top-dose-only effect, or another doubt; inactive means no such curve, though single readings can be large; an effect the other way counts as inactive or inconclusive.

SMILES | Giardia kill | Gal4-VP16 FLuc | RORg inh | MCF10A rereplic | SW480 rereplic | BCR signal inh
CC(C)C(NC(=O)c1cccc(S(=O)(=O)N2CCOCC2)c1)C(=O)NCc1ccc(Cl)cc1 (stereo not drawn) | -29.7 | / | / | 0.9% | 5.2% | 6.0%
Cc1ccc(S(=O)(=O)Nc2ccc(N(C)C)cc2)cc1 | -8.7 | -10.8%[10 µM] | 19.1% | -1.0% | -51.6% | 1.4%
CC(C)CN(C(=O)COC(=O)CCSc1ccc(F)cc1)c1c(N)n(Cc2ccccc2)c(=O)[nH]c1=O | 12.4 | / | / | -10.2% | 96.9% | 2.6%
Cc1nccc(-c2cccc(NC(=O)c3ccccc3Cl)c2)n1 | 6.8 | -2.3% | 13.8% | -6.5% | 8.2% | ?
COc1cc(OC)c(C(=O)C=Cc2ccc(OC)c(OC)c2)c(OC)c1 | 9.2 | / | / | 168.6% | 18.4µM* | /
CCC(=O)c1ccc(OCC(=O)O)cc1 | 1.4 | 0.9% | -2.5%[10 µM] | 0.4% | ? | -0.8%
CN(C)/[N+]([O-])=N/Oc1cc(ON=[N+]([O-])N2CCN(c3ncccn3)CC2)c([N+](=O)[O-])cc1[N+](=O)[O-] | -4.0 | 24.0% | 20.6% | / | / | /
CCC1=Nc2cc(C(=O)NCc3ccco3)ccc2Sc2ccccc21 | -4.4 | 2.5% | 18.8%[10 µM] | 4.11µM* | 8.2µM* | ?
O=C(NCc1ccccc1Cl)C1CCN(c2cnccn2)CC1 | -29.1 | 2.2% | 13.2% | 0.517µM* | -1.8% | 0.4%
O=C(CCl)N(Cc1cc(=O)[nH]c2ccccc12)c1ccccc1 | 11.6 | ? | ? | ? | 9.5% | ?
Fc1ccc(-c2cc(C(F)(F)C(F)F)[nH]n2)cc1 | -7.0 | 12.6µM* | 2.4% | ? | 18.6% | 2.5%
CC1=NN(c2nc(C)cc(C)n2)C(=O)C1CCC(C)C (stereo not drawn) | -1.4 | 7.94µM* | 2µM* | -2.4% | ? | -16.0%
O=C(c1c[nH]c2ccccc12)C(Cl)c1ccccc1 (stereo not drawn) | -7.3 | 2.3% | -22.3% | 23.1µM* | ? | ?
S=c1[nH]nc(-c2ccccn2)n1/N=C/c1ccc(-c2ccccc2Cl)o1 | ? | -4.4% | 8.91µM* | 15.2% | -5.0% | 14.2%
CCn1nc(C)cc1C(=O)Sc1ccc(C)cc1 | -10.3 | 7.6% | -17.3% | ? | -6.4% | 3.0%
COc1ccc(S(=O)(=O)Nc2ccc(C)c(S(=O)(=O)N3CCOCC3)c2)cc1[N+](=O)[O-] | -17.4 | / | / | -0.5% | 1.9% | -3.9%
COc1ccc2cc1Oc1ccc(cc1)CC1c3cc(c(OC)cc3CCN1C)Oc1c(OC)c(OC)c(OC)c3c1C(C2)N(C)CC3 (stereo not drawn) | / | -1.7% | -0.2% | / | / | /
O=[N+]([O-])c1ccc(N2N=C(c3ccccc3)CC2c2ccccc2O)cc1 (stereo not drawn) | / | ? | 10.8% | / | / | ?
COc1ccc(NC(=O)C(=O)NCC2CCCN2S(=O)(=O)c2cccs2)cc1 (stereo not drawn) | -3.8 | / | / | 6.51µM* | 2.59µM* | -0.5%
C=CCn1c(SCC(=O)O)nnc1-c1ccc(C(C)(C)C)cc1 | -4.8 | ? | 14.1µM* | 4.5% | -6.5% | ?
CC(C)CC(NC(=O)C(NC(=O)C(Cc1ccc(OCc2ccccc2)cc1)NC(=O)OC(C)(C)C)C(C)C)C(N)=O (stereo not drawn) | 1.0 | 12.6µM* | ? | ? | -2.6% | -0.2%
COc1ccc(-n2c(COc3cccc(C)c3)n[nH]c2=S)cc1 | 17.1 | 5.01µM* | 3.55µM* | -1.5% | 3.7% | -0.5%
Cc1cccc(C2c3[nH]c4ccccc4c3CCN2C(=O)CN2CCOC2=O)n1 (stereo not drawn) | -4.7 | 2.3% | 11.1% | 4.0% | -8.4% | -3.1%
Cc1cnc(CN2CCc3c([nH]c4ccccc34)C2CC(C)C)[nH]1 (stereo not drawn) | -25.8 | 11.2% | -32.8% | ? | 6.51µM* | ?
COc1ccc(NC(=O)CSc2nccn2C)cc1S(N)(=O)=O | -4.4 | -4.7% | 10.4% | 2.7% | -4.8% | 7.2%
O=C1C=C(N2CCCCC2)c2ccccc2C1=O | -10.9 | / | / | ? | 3.26µM* | /
Cc1cccc2sc(N(Cc3cccnc3)C(=O)c3ccco3)nc12 | / | / | / | / | / | 12.2%
O=c1c(-c2ccc(F)cc2)nc2cnc(N3CCOCC3)nc2n1C[C@H]1CCCO1 | / | -4.0% | 3.2% | / | / | /
